Results from PubChem BioAssay AID2314 (National Center for Advancing Translational Sciences (NCATS), 2010).
The campaign covered roughly 300,000 compounds. About 37,000 (12%) were called active. Shown is part of a subset that was picked to be rich in actives. Unmarked numbers belong to inactive results. No stated cut-off is given here; in the data, active means max response mostly above about 13% (no sharp cut-off); inactive means mostly below about 14%.

Assay: Cycloheximide Counterscreen for Small Molecule Inhibitors of Shiga Toxin; further: read at 38.3 µM for the half of the compounds with a filed dose; 0% is about no effect
Conditions: cell reporter, cycloheximide protein synthesis inhibition counterscreen; active compounds read high

SMILES | max response
CCOCCOC(=O)C1=C(C)NC(=O)NC1c1ccc2c(c1)OCO2 (centres undefined) | -1.93%
CC1CCN(S(=O)(=O)c2nnc(NC(=O)COc3ccccc3F)s2)CC1 | -2.77%
COc1ccc(C2C(C#N)=C(N)Oc3cc(N)ccc32)cc1OC (centres undefined) | 11.4%
CCN(CC)CCCNC(=O)c1cc(-c2cccc(Cl)c2)on1 | 0.892%
O=C(COC(=O)CCC(=O)c1cccs1)NCc1ccco1 | 1.52%
CN(C)c1ccc(S(=O)(=O)NCC(=O)NCC2CCCCC2)cc1[N+](=O)[O-] | -5.92%
Cc1ccc(-c2cc(=O)c3ccc(F)cc3[nH]2)cc1 | 6.8% (active)
COc1ccc(NC(=O)Nc2ccc3nsnc3c2)cc1 | 49.2% (active)
COc1ccc(-n2ncc3c(SCC(=O)NNC(C)=O)ncnc32)cc1 | 26.3% (active)
O=C(C(=O)N1CCc2ccccc2C1)c1c[nH]c2ccccc12 | 10.7%
Cc1cccc(NC(=O)c2cc(N3C(=O)CCC3=O)ccc2Cl)n1 | -1.19%
CCC1C(=O)c2ccccc2N(C)C1=O (centres undefined) | -0.886%
COc1ccc(NC(=O)c2cc([N+](=O)[O-])ccc2NC(=O)CNC2CCCCC2C)c(OC)c1 (centres undefined) | -4.84%
CSc1ncccc1C(=O)N1CCCC(CCC(=O)NCc2ccccc2F)C1 (centres undefined) | -1.29%
COc1cccc(NC(=O)C(Sc2nc3ccccc3c(=O)n2CC(C)C)c2ccccc2)c1 (centres undefined) | 0.135%
CC1CN(S(=O)(=O)c2cccc(C(F)(F)F)c2)CN1C(=O)N1CCOCC1 (centres undefined) | -5.77%
CCNC(=O)COC(=O)CCNC(=O)c1cccc(C)c1 | 10.1%
Cc1ccc(NC(=O)COc2ccc(/C=N\NC(=O)c3cccnc3)cc2)cc1C | 12.4%
CC(C)c1ccc(S(=O)(=O)NC2CCCC2)cc1 | -3.21%
O=S(=O)(NCc1ccc(Cl)cc1Cl)c1cccs1 | 14.3% (active)
CCOC(=O)c1cc2n(c1N)-c1ccccc1C2=O | 16.1% (active)
O=C(Nc1nnc(CCOCCOCCc2nnc(NC(=O)c3ccco3)s2)s1)c1ccco1 | -1.29%
O=c1[nH]c(CN2CCOCC2)nc2cc(Cl)ccc12 | 13% (active)
COc1ccc2c(c1)CCc1c(C(=O)N3CCc4ccccc4C3)noc1-2 | 30.1% (active)

SMILES | max response
N/C(=N\OC(=O)c1ccc2c(c1)OCO2)c1ccc(Br)cc1 | 32.7% (active)
CCc1nnc(NC(=O)CCC(=O)O)s1 | -1.47%
Cc1cc(=O)oc2c3c(cc(OCC(=O)N[C@H](C(=O)O)c4ccccc4)c12)OC(C)(C)CC3 | -1.78%
Cc1ccc(N(Cc2ccc(C(=O)Nc3ccccc3C(=O)NCc3ccco3)cc2)S(C)(=O)=O)cc1C | -1.16%
COc1ccc(N(CC(=O)Nc2cccc3ccccc23)S(C)(=O)=O)c(OC)c1 | -1.55%
CCS(=O)(=O)n1nc(-c2ccc(OC)cc2)nc1SC | 23.6% (active)
CCOC(=O)C(=Cc1ccccc1OC)C(=O)OCC | 2.29%
CN(CC(=O)NCc1ccc(Cl)cc1)S(=O)(=O)c1cccs1 | 10.2% (active)
CC1=C(C(=O)OC2CCCCC2)C(c2cccnc2)n2ncnc2N1 (centres undefined) | -3.65%
O=C1CCC(CCC(=O)N2CCCC(C(=O)c3ccc(Cl)cc3)C2)=NN1 (centres undefined) | 8.2%
COc1cc(OC)c(OC)cc1/C=N/Nc1ncnc2c1[nH]c1ccc(C)cc12 | -3.15%
COc1ccc(S(=O)(=O)N2CCN(C(=S)NCC3CCCO3)CC2)cc1OC (centres undefined) | -1.28%
O=C(CN1CCCC1)Nc1sc2c(c1C(=O)Nc1ccccc1)CCCC2 | 0.772%
Cc1c(C=O)c2ccccn2c1C(=O)c1ccncc1 | -6.15%
CC(=O)NC1CCN(CC(=O)Nc2nccs2)CC1 | 4.21%
COc1ccc(CNC(=O)C2CCN(C(=O)c3ccccc3)CC2)cc1 | 1.61%
NC(N)=Nc1nc2ccc(Br)cc2c(=O)[nH]1 | 1.64%
CC(=O)c1ccc(NC(=O)c2cc(-c3cccs3)on2)cc1 | 16.4% (active)
O=C(NCCOCc1ccc(Cl)cc1)c1ncn[nH]1 | -5.7%
Cc1c(CCC(=O)O)c(=O)oc2cc3occ(-c4ccccc4)c3cc12 | -1.34%
COc1ccc(/C=N/N=C/c2c[nH]c(=O)c(C#N)c2Nc2ccccc2)cc1 | -2.7%
COc1cc2c(cc1OC)CN(CC(=O)Nc1ccc(F)cc1)CC2 | -3.51%
Cc1ccc(OCC(=O)Nc2ccc(NC(=O)c3cccs3)cc2)c(C)c1 | -4.62%
Cc1ccc(Cl)cc1NC(=O)COC(=O)CC(C)(C)C | -0.256%

SMILES | max response
COc1ccc2c(c1)c1nc3n(c(=O)c1n2CC(=O)Nc1ccccc1)CCS3 | -2.14%
CCOC(=O)CSc1nnc(-c2ccco2)n1C | -2.04%
O=C(c1cccs1)C1C(c2ccc(Br)cc2)NC(=S)NC1(O)C(F)(F)F (centres undefined) | 29.2% (active)
OCCC#Cc1ccc(CN2CCN(Cc3ccsc3)C(CCO)C2)cc1 (centres undefined) | 11.5%
CCC1S/C(=N/N=C/c2ccco2)NC1=O (centres undefined) | 0.781%
COCC1CCN(C(=O)CCc2nnc(C3(c4ccc(Cl)cc4)CCC3)o2)C1 (centres undefined) | 44% (active)
CC(C)N1C(=O)C2C(C(=O)NC3CCCCC3)C3C=CC2(O3)C1C(=O)NC1CCCC1 (centres undefined) | -1.06%
O=C(NCCc1ccccn1)c1cccnc1Oc1ccc(Cl)cc1 | 0.291%
COc1ccc(CN2CCCC(N3CCc4ccccc4C3)C2)c(O)c1 (centres undefined) | -0.856%
Cn1c(=N)n(CC(O)c2ccccc2)c2ccccc21 (centres undefined) | 70.1% (active)
O=C(Nc1ccc(N2CCOCC2)nc1)c1c(F)cccc1F | 47.6% (active)
C/C(=N\NC(N)=S)c1ccncc1 | -1.83%
CN(C)CCCN(C(=O)c1ccc(S(=O)(=O)N2CCCc3ccccc32)cc1)c1nc2ccc(F)cc2s1 | 0.524%
Cc1cc(C)c(S(=O)(=O)Nc2c(C)n(C)n(-c3ccccc3)c2=O)cc1[N+](=O)[O-] | -2.16%
O=C(NCCc1ccc(F)cc1)c1n[nH]c2ccccc12 | 43.7% (active)
CCC(C(=O)NC1CCCC1)N(C(=O)Cn1nnc(-c2ccc(C)o2)n1)c1ccc(OC)c(OC)c1 (centres undefined) | -5.67%
CCN(Cc1ccccc1)C(=O)CN1C(=S)NC(C)(C)CC1C (centres undefined) | -3.52%
COc1ccc(C(=O)c2c(C)c(CCC#N)n3ccccc23)c(OC)c1 | -1.97%
CC1=C(C(=O)OC2CCCCC2)C(c2ccccc2F)NC(=O)N1 (centres undefined) | 13.8%
COCCCNC(NC(=O)c1ccc(OC)cc1)C(Cl)(Cl)Cl (centres undefined) | -1.44%
COC(=O)c1cc(-c2cccs2)nc2ccccc12 | -2.85%
Cc1nc2nc(CSc3nc4ccccc4s3)cc(=O)n2[nH]1 | -7.38%
O=C(CSc1ccc(-c2ccco2)nn1)NCc1ccc2c(c1)OCO2 | 3.12%
CC(=O)c1ccc(NC(=O)CSC(=S)N2CCCC2)cc1 | 20.5% (active)

SMILES | max response
O=C(O)c1cccc(NC(=S)N/N=C/c2c[nH]c3ccccc23)c1 | 19.9%
CCOc1ccc(NC(=O)CCNC(=O)c2ccc(Br)cc2)cc1 | 17.2%
CC(=O)c1ccc(N2CCN(C(=O)CCc3ccccc3)CC2)cc1 | 3.1%
CCn1c(SCC(=O)NNC(=O)c2ccc(OC)cc2)nnc1C(C)C | -1.89%
O=C(Nc1ccccc1)c1ccco1 | 18.8% (active)
CSCC[C@H](NC(=O)N1CCn2c1nc1ccccc12)C(=O)NCc1ccc2c(c1)OCO2 | 0.519%
COCCCN1C(=O)C(=O)/C(=C(/O)c2ccc(S(=O)(=O)N3CCOCC3)cc2)C1c1ccc(F)cc1 (centres undefined) | -2.34%
Cn1c(=NC(=O)C2CC2)sc2cc(F)cc(F)c21 | -0.185%
Cc1cc(=O)[nH]c(SCc2cccc(F)c2)n1 | 0.752%
O=C(O)c1cccnc1NC1CCCC1 | -2.86%
COCCCNS(=O)(=O)c1cccc(S(=O)(=O)c2cccc(S(=O)(=O)NCCCOC)c2)c1 | -2.51%
CCOc1ccccc1NS(=O)(=O)c1cc2c3c(c1)C(C)C(=O)N3CCC2 (centres undefined) | -3.18%
O=C(CSc1nnc2ccccn12)c1ccccc1 | 49.5% (active)
Cc1ccc(C(=O)CSc2nc3ccccc3c(=O)n2N)o1 | 34.6% (active)
Cc1cc(=O)oc2c(C)c(OCC(=O)NCCN3CCOCC3)ccc12 | 7.13%
CCN(c1ccccc1)S(=O)(=O)c1ccc(NC(=O)C(C)(C)C)cc1 | -3.17%
CC(=O)O[C@H]1c2ccccc2-c2ccccc2[C@@H]1OC(C)=O | 0.95%
CC(NC(=O)c1ccco1)C(=O)Nc1nc(-c2ccccn2)cs1 (centres undefined) | -2.97%
COc1ccccc1OCC(=O)Nc1c2c(nn1-c1ccc(F)cc1)CS(=O)(=O)C2 | -3.21%
CCc1ccc2oc(-c3ccc(N)cc3)nc2c1 | 38.2% (active)
O=c1cc(CCl)nc2scc(-c3ccccc3)n12 | 3.02%
Cc1ccc(OCC(=O)Nc2nnc(-c3ccco3)s2)cc1 | -1.91%
